Laboratory results from PubChem BioAssay.
Calls of active or inactive are those of the source. Unless noted, no rule for the calls is given here.

Experiments:
[1] = kinase inhibitors against Plasmodium liver-stage infection, cell-based, known kinase inhibitor set, luminescence, hepatoma host viability (AID 624392); details: Plasmodium liver stage in hepatoma cells, luciferase luminescence, concentration not given here; liver cell % of control: measured here: host liver cell viability; parasite % of control: stronger effect = lower value;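 also: infected cells incubated roughly two days before readout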
[2] = modulators of glucocorticoid suppression of NF-kB, cell-based, luciferase, IL-1B stimulus, dexamethasone (AID 624486); details: NF-kB luciferase reporter, IL-1B + dexamethasone, luminescence; percent of negative control (+Dex): actives lie on both sides, concentration not given here; z-score: measured here: IL-1B alone, no Dex;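 as to percent of negative control (+Dex): 100% = mean signal of vehicle control wells on the plate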
[3] = kinase inhibitors altering Pseudomonas killing of worms, whole organism (AID 651566);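 also: tested at 14 µM; sign flipped so higher z means a lower ratio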; details: C. elegans killed by P. aeruginosa, survival ratio
[4] = activators of macrophage pro-inflammatory response, cell-based, murine, luminescence (AID 652131); details: murine macrophage pro-inflammatory reporter, stronger effect = higher value
[5] = target: Cellular tumor antigen p53 (Homo sapiens) (UniProt P04637); experiment: kinase inhibitors altering GFP-p53 stability in HPV16-positive cells, imaging, known kinase inhibitor set, EGFP/DsRed ratio (AID 1053116); details: stronger effect = higher value; EGFP object count: measured here: GFP-p53 positive objects count;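 also: cells exposed to compounds for 24 h at 37 °C before reading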
[6] = IRF3 reporter activation in THP-1 macrophages, cell-based, PMA-stimulated THP-1, luminescence (AID 1053176); details: PMA-differentiated THP-1, IRF3 reporter luminescence; stronger effect = higher value
[7] = survival rescue of mitochondrial mutant cells in low glucose, primary screen, MELAS cybrids, Rieske KO mouse fibroblasts, CellTiter-Glo (AID 1508586;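 active = mean z-score across replicates of 1.96 or higher in either the MELAS or the Rieske mutant cell line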;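 also: z relative to plate mean and SD of compound and empty wells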)
[8] = MELAS cybrid survival, CellTiter-Glo 48 h, stronger effect = higher value
[9] = Rieske KO mouse fibroblast survival, CellTiter-Glo 72 h

Cellular tumor antigen p53 (Homo sapiens), sequence (P04637 whole entry, looked up): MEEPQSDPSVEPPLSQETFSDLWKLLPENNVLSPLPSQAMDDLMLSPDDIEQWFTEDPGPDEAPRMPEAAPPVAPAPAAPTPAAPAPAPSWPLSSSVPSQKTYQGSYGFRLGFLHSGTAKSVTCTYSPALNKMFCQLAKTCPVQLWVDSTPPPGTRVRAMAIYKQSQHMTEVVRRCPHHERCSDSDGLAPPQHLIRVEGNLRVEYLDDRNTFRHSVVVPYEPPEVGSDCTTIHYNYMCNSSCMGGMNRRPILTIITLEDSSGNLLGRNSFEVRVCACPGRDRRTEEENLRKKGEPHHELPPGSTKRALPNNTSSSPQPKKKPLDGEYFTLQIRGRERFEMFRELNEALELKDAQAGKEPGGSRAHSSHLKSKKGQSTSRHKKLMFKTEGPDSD

SMILES | liver cell % of control [1] | parasite % of control [1] | percent of negative control (+Dex) [2] | z-score [2] | z-score [3] | z-score [4] | EGFP object count [5] | EGFP/DsRed ratio [5] | fraction signal [6] | z-score [7, 8] | z-score [7, 9]
Cc1ccc(Nc2ccnc(Nc3cccc(C(N)=O)c3)n2)cc1O | 103% | 259% (inactive) | 106% (inactive) | 1.52 | -0.32 (inactive) | -1.32 (inactive) | 3 | 0.0254 (inactive) | -0.008 (inactive) | -0.195 (inactive) | 0.472
CCc1cccc(NC(=O)Nc2ccc(Oc3ccc4nc(NC(=O)OC)[nH]c4c3)cc2)c1 | 93.1% | 128% (inactive) | 106% (inactive) | 0.55 | -0.175 (inactive) | 0.13 (inactive) | 106 | 1.83 (active) | -0.002 (inactive) | -0.411 (inactive) | -0.621
OCCCNc1nccc(-c2c(-c3ccc(F)cc3)nn3cc(C(F)(F)F)ccc23)n1 | 124% | 77.5% (inactive) | 106% (inactive) | 1.02 | 0.765 (inactive) | 0.66 (inactive) | 2 | 0.0239 (inactive) | -0.0065 (inactive) | -0.607 (inactive) | 0.0984
COc1cc(N2CCN(C(C)C)CC2)ccc1Nc1nc(Nc2ccc(F)cc2C(N)=O)c2cc[nH]c2n1 | 64.4% | 792% (inactive) | 70% (inactive) | -2.39 | 0.205 (inactive) | 0.179 (inactive) | 4 | 0.221 (inactive) | 0.001 (inactive) | 2.96 (active) | 7.03
c1ccc(Nc2ncc(-c3ccccc3)o2)cc1 | 98.7% | 93.5% (inactive) | 246% (active) | 11.2 | -1.27 (inactive) | 0.128 (inactive) | 5 | 0.0918 (inactive) | -0.011 (inactive) | 1.22 (inactive) | -0.446
COc1cc2ncnc(Nc3ccc(C)c(O)c3)c2cc1OC | 56.5% | 110% (inactive) | 65.5% (inactive) | -2.25 | 0.58 (inactive) | 2.59 (inactive) | 6 | 0.129 (inactive) | 0.0075 (inactive) | 1.32 (inactive) | -0.31
COc1ccc2ncn(-c3cc(O[C@H](C)c4ccccc4C(F)(F)F)c(C(N)=O)s3)c2c1 | 75.6% | 88.3% (inactive) | 75% (inactive) | -2.76 | 0.355 (inactive) | -1.54 (inactive) | 7.5 | 0.176 (inactive) | 0.0035 (inactive) | -0.00963 (inactive) | 0.29
CS(=O)(=O)CCNCc1ccc(-c2ccc3ncnc(Nc4ccc(OCc5ccccc5)cc4)c3c2)o1 | 63.9% | 59.1% (inactive) | 74.5% (inactive) | -1.54 | 0.41 (inactive) | -0.003 (inactive) | 6.5 | 0.116 (inactive) | 0.006 (inactive) | 0.5 (inactive) | -0.312
O=C(NC1NNC2CC(c3ccccc3)CCC21)C1CC1 (stereo not given) | 191% | 74.3% (inactive) | 104% (inactive) | 0.375 | -1.73 (inactive) | 0.532 (inactive) | 2.5 | 0.139 (inactive) | 0.012 (inactive) | -0.677 (inactive) | -0.221
CCn1c(-c2nonc2N)nc2ccc(F)cc21 | 98% | 113% (inactive) | 82.5% (inactive) | -0.655 | -0.725 (inactive) | -0.544 (inactive) | 4 | 0.0296 (inactive) | 0.0105 (inactive) | -0.0553 (inactive) | 0.0939
CNC(=O)c1cncc(/C=C/c2ccccc2Cl)c1 | 165% | 16.8% (inactive) | 109% (inactive) | 0.82 | -0.36 (inactive) | 1.43 (inactive) | 6.5 | 0.185 (inactive) | 0.0005 (inactive) | 1.56 (inactive) | -0.00226
COc1ccc2cc(-c3c(-c4ccncc4)nc(-c4ccc(S(C)(=O)=O)cc4C)n3C)ccc2c1 | 118% | 101% (inactive) | 99% (inactive) | 0.22 | 1.57 (inactive) | -0.298 (inactive) | 1.5 | 0.0486 (inactive) | 0.0025 (inactive) | -0.409 (inactive) | -0.281
O=C1NC(=O)C(c2ccccc2Cl)=C1Nc1cccc(O)c1 | 91.7% | 148% (inactive) | 88% (inactive) | -0.19 | -0.34 (inactive) | 0.132 (inactive) | 5.5 | 0.0989 (inactive) | -0.003 (inactive) | -0.289 (inactive) | -0.424
NC(=O)c1cc(-c2ccncc2)cc(-c2ccccc2)c1N | 95.8% | 55.5% (inactive) | 52% (inactive) | -4.61 | -0.845 (inactive) | -1.14 (inactive) | 2.5 | 0.104 (inactive) | 0.0085 (inactive) | -0.817 (inactive) | -0.475
COC(=O)Nc1nc2ccc(Oc3ccc(NC(=O)Nc4ccccc4)cc3)cc2[nH]1 | 96.2% | 260% (inactive) | 112% (inactive) | 1.13 | 0.065 (inactive) | 0.608 (inactive) | 17.5 | 0.664 (inactive) | -0.0025 (inactive) | -0.73 (inactive) | -0.00674
